Experimental data reported in PubChem BioAssay (NCATS).
“And” between values parts separate entries of the source, which are not always exact repeats. Equal entries are not always repeated. Inconclusive results are not listed. Values without a mark were called inactive. The source made the active and inactive calls. Calls follow the shape of the dose curve; as a rule, active = well fitted cell-killing curve with a large enough effect; inconclusive = small, poorly fitted or top-dose-only effect; inactive = flat fitted curve, though single readings scatter.

Assay: Cellular viability qHTS for adrenocortical cancer (ACC) cell line NCI-H295R (AID 1963990); also: nearly all actives have a fitted effect of over 60% in size
Details: CellTiter-Glo ATP luminescence, 48 h; series mostly up to 46.1 µM; activity change, negative = viability loss: at the top concentration
How it was run: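 Luminescent ATP read-out (CellTiter-Glo, 20 min RT) after 48 h drug exposure of NCI-H295R cells; a titration up to 46 uM final. Data normalized to doxorubicin (100% inhibition) and DMSO (0%); 4-parameter fit gives IC50, max response.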
Potency is read from the fitted curve at half-maximal effect.

Compound	activity change, negative = viability loss	Potency
Cc1ccccc1C(=O)N1CC/C(=N\OS(=O)(=O)O)c2ccc(Cl)cc21	-0.714%	–
CCC[C@@H]1C[C@@H](C(=O)N[C@@H]([C@H]2O[C@H](SC)[C@H](O)[C@@H](O)[C@H]2O)[C@H](C)Cl)N(C)C1	-0.465%	–
COc1ccc(Cl)cc1-c1cc(=O)[nH]c(=S)n1CC(N)=O	-5.69%	–
C[C@H]1C[C@@H]2[C@H]([C@@H](O)C[C@@]3(C)[C@H]2CC[C@]3(O)C(=O)CO)[C@@]2(C)C=CC(=O)C=C12	–	inactive
Nc1ccc(S(=O)(=O)Nc2ccccc2)cc1	-8.36%	–
CC(=O)Nc1ccc(S(=O)(=O)Nc2ccc([N+](=O)[O-])cc2)cc1	-8.53%	–
CC(=O)[C@@]1(O)CC[C@H]2[C@@H]3C[C@H](C)C4=CC(=O)CC[C@]4(C)[C@H]3CC[C@@]21C	-11.7%	–
CCOc1ccc(-n2c([C@@H](C)N(Cc3cccnc3)C(=O)Cc3ccc(F)c(C(F)(F)F)c3)nc3ncccc3c2=O)cc1	-2.19%	–
C#CCN(C)CCCOc1ccc(Cl)cc1Cl	–	18.4 µM (active)
CCCCCCCCCCCCOCCO	-23.2%	–
CCCCC[C@H](O)/C=C/[C@H]1[C@H](O)CC(=O)[C@@H]1CCCCCCC(=O)O	3.4%	–
c1ccc(CCNc2nc(-c3ccccc3)cs2)cc1	5.5%	–
CC(C)[N+](C)(CCOC(=O)C1c2ccccc2Oc2ccccc21)C(C)C	-20.5%	–
CCCCNc1ccc(C(=O)OCCN(CC)CC)cc1	-7.59%	–
Cc1ccc(-c2ccc(C)cn2)nc1	-10.3%	–
C/C(=C1\CCOC(=O)S1)N(C=O)Cc1cnc(C)nc1N	-28.3%	–
C=CC(=O)N1C[C@H](Nc2ncnc3[nH]ccc23)CC[C@@H]1C	-3.68%	–
N#C/C(=C1\SCC(c2ccccc2Cl)S1)n1ccnc1 (stereo not given)	-29.5%	–
CC(=O)OCC(=O)[C@@]1(O)[C@H](C)C[C@H]2[C@@H]3CCC4=CC(=O)C=C[C@]4(C)[C@@]3(F)[C@@H](O)C[C@@]21C	-14.5%	–
CCC(CC)C(c1ccc(Nc2nc3ccccc3s2)cc1)n1cncn1 (stereo not given)	–	17.8 µM (active)

Compound	activity change, negative = viability loss	Potency
CC#Cc1cncc(-c2ccc3c(c2)[C@@]2(N=C(C)C(N)=N2)C2(CCC(OC)CC2)C3)c1 (stereo not given in full)	15.1%	–
C[C@@H]1CCN(C(=O)CC#N)C[C@@H]1N(C)c1ncnc2[nH]ccc12	-4.4%	–
C=CCN1C[C@H](C(=O)N(CCCN(C)C)C(=O)NCC)C[C@@H]2c3cccc4[nH]cc(c34)C[C@H]21	5.85%	–
CCN(CC)CCNC(=O)c1c(C)[nH]c(/C=C2\C(=O)Nc3ccc(F)cc32)c1C	–	13 µM (active) and 15.8 µM (active)
CC(=O)N1CCN(c2ccc(NC(=O)Cc3cnc(-c4ccnc(F)c4)c(C)c3)nc2)CC1	-6.74%	–
N[C@@H](Cc1cc(I)c(O)c(I)c1)C(=O)O	-19.2%	–
Cc1nnc(SCC2=C(C(=O)O)N3C(=O)[C@@H](NC(=O)Cn4cnnn4)[C@H]3SC2)s1	-13.9%	–
CN(C)CCN(C)C(=O)c1ccc(NC(=O)Nc2ccc(-c3nc(N4CCOCC4)c4ccn(CC(F)(F)F)c4n3)cc2)cc1	–	3.16 µM (active)
CCCC(=O)OC[C@@H](OC(=O)CCC)[C@@H](OC(=O)CCC)[C@H](Cn1c2nc(=O)[nH]c(=O)c-2nc2cc(C)c(C)cc21)OC(=O)CCC	-31.4%	–
CCOCOC[C@H](C[C@H](C)C(=O)NO)NC(=O)c1ccc(Oc2ccccc2)cc1	-18.6%	–
C[C@]12CC[C@@H]3c4ccc(O)cc4CC[C@H]3[C@@H]1C[C@@H](O)[C@@H]2O	-20%	–
C[C@]12CC[C@@H]3c4ccc(O)cc4CC[C@H]3[C@@H]1CCC2=O	-20%	–
CCCCOCCOCCOCc1cc2c(cc1CCC)OCO2	-18.2%	–
CCc1oc2ccccc2c1C(=O)c1cc(Br)c(O)c(Br)c1	–	7.31 µM (active)
OC[C@H]1O[C@@H](Oc2cc(O)cc(/C=C/c3ccc(O)cc3)c2)[C@H](O)[C@@H](O)[C@@H]1O	-3.15%	–
COc1cc(/C=C(\C#N)C(=O)Nc2nnc(C(F)(F)F)s2)ccc1OCc1ccc(C(F)(F)F)cc1C(F)(F)F	-12.1%	–
O=C1[C@@H]2[C@H]3CC[C@H](C3)[C@@H]2C(=O)N1CCCCN1CCN(c2ncccn2)CC1	7.17%	–
OC1CCC(Oc2cccc3cnc(Nc4ccc5nc[nH]c5c4)nc23)CC1 (stereo not given)	–	2.51 µM (active)
COC(=O)C1=C(C)NC(C)=C(C(=O)OCCc2ccc(N3CCN(C(c4ccccc4)c4ccccc4)CC3)cc2)C1c1cccc([N+](=O)[O-])c1 (stereo not given)	-22.5%	–
COc1ccc2c(c1)c(CC(=O)OC/C=C(\C)CC/C=C(\C)CCC=C(C)C)c(C)n2C(=O)c1ccc(Cl)cc1	-23.9%	–
